The values that follow come from the supplement of paper PMC6555819.

For one assay, the system named is LXRb:RXRa (NR concentration 270 nM, RXRa partner concentration 90 nM). The experiment in a line: PBM binding z-score (relative to random genomic background probes); higher = stronger binding; sequences stand for … in GC…GCGATTGACAGCGTAGAATGAAGG
The gist of the method: (§1)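 Ligand-free nuclear receptor dimers were bound for 1 h to custom Agilent 4×180K protein-binding microarrays. Detection used antibodies against each partner (one per run). Binding z-scores rest on regression-normalized fluorescence, with random background probes as the reference.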
On to CCCACTGGGGCATAAGGTTACCATAAGCCAGCCC, for which the PBM binding z-score amounted to 0.476.

For GCTTACGGGTCAAACGTTATAGCATGAATAGAAT, the PBM binding z-score turned out to be 4.02.

The sequence TCTCGGATGACACGAAGGTCAGAGCTTTCCAGAG displayed a PBM binding z-score of 1.4.

With ATCTCTAGGTAAAATTTCAGTGAATCCCGAGGAT, the PBM binding z-score was 0.162.

For the sequence CATACAGGGTCAGCTAGGCGAGAGTAGGGACGGC, the PBM binding z-score stood at 2.08.

Sequence GAAACGAGGGCAAGTTGATAGCAGAGTTTGATGG gave a PBM binding z-score of 0.157.

Sequence GCATATAGGTAATACAAGGTGAAAATCCGATTGT gave a PBM binding z-score of 0.602.

Sequence CCTAGTTGGTCAGGAGGTCAGACACCGGATATGA had a PBM binding z-score of 2.16.

On to CCTTACGGCTCACGAGGTTATAGCACGACGAGCG, for which the PBM binding z-score stood at 0.376.

Consider CCTCGGAGGAGAACAGGAGGTCAGAGCTGCCAGA, for which the PBM binding z-score was 1.43.

TAGCCTTGGTCATGCGGGCCAGTATAGTGTCGGC came in with a PBM binding z-score of -1.09.

Sequence AGAATGAGTTTACCAAAGATCAGGGAAACGCTTG returned a PBM binding z-score of -0.0367.

As to ACTCGGAGGACAAAGGTCTGAGCTACGCCAGTGA, the PBM binding z-score is -0.796.

Sequence TTACCAAGGGGAAAGGTCGTTGATGCACGCCTTG showed a PBM binding z-score of 1.81.

The sequence CCTACTGGGCCACGAATGGTCATTGATTCAGTGA showed a PBM binding z-score of -0.606.

In turn, CGTCAAAGTTCAACTAAGGAAACGTAAAGCACGC displayed a PBM binding z-score of 4.2.

Sequence TCTTGTAGATCAAGGAGGTTAAGAAAGCCTGAGT registered a PBM binding z-score of 0.459.

In the case of AATACAGGGTCACTAGGACAGAGTAGGTACGAAT, the PBM binding z-score worked out at 3.97.

The sequence GTTCGGAGGACAAGGTCAGAGCTTTGTCCGTAGA had a PBM binding z-score of 0.904.

For the sequence TGAATGAGGTTAAAGATCAGGTAACGTGGCGTCG, the PBM binding z-score was 1.82.

On to AATACAGGGTCACTAGGCCAGATTAGGTACGAAT, for which the PBM binding z-score amounted to 4.11.

The sequence GCAGACAGGTGTAACGCAGGTAACTCAGGGTGGC gave a PBM binding z-score of -0.823.

Sequence CTACCAAGGTGAACAAGGTCGCTGATTACTATTC returned a PBM binding z-score of 1.37.

Consider CTTAGCAGGCCAGGGTCACTCAAGCATTTCGCTT, for which the PBM binding z-score is 2.19.

Sequence CCTACTGAGCCATTCAGAGGTCATTGATCATATG returned a PBM binding z-score of 3.88.

The sequence GGAAAGAGGGCAAGTTGATAGCAGAGTTTGATGG returned a PBM binding z-score of 1.25.

ATCTCTAGGTAACAAGTTCAGTGGAAGAGAGGAC had a PBM binding z-score of 0.666.

On to TCTCGGCGGACACGAAAGGTCAGAGCTCGACATC, for which the PBM binding z-score was 2.79.

CCTTACTGGTCACTGACAGGTTATAGCATTTGGA came in with a PBM binding z-score of 0.822.

The sequence CGACCAAGGTCAGCAGGTCAGTGAAAGCGACGTG showed a PBM binding z-score of 2.77.

Take TCTTGTAGATCAACAGAGGTTAAGAAAGTGCGCT: the PBM binding z-score is 2.19.

Consider CCTAGTTGGTCAAGGTCACACTCGCTATAGGTAC, for which the PBM binding z-score was determined as 3.43.

Take CAAACTAGGTCAAGAGATCAAAGTCCGCTTCCCG: the PBM binding z-score worked out at 1.95.

The sequence CTACTAAGGTGAACAAGGTCGTTGATTACTATTC yielded a PBM binding z-score of 2.02.

In the case of CGTCCAAGGTCAAGGCCAGTGAAAGAGACTCGAA, the PBM binding z-score was 3.73.

The sequence ATCTCTGGGTAAGACTCAGTTCAGTGAAGAACGC had a PBM binding z-score of 0.319.

In turn, GCTAGTTGGTCAGTAAAAGGACACACACCGGTCG returned a PBM binding z-score of -0.44.

In turn, CCGACTGGGCCAAAAAGGTCATTGATGCCGATAA yielded a PBM binding z-score of 3.93.

In turn, TAGCCTAGGTCATTCAGGGGCCAGGATAGAAAGC yielded a PBM binding z-score of 2.77.

As to GCGACTGGGGCAGCAGCAGGTTACCATAACTTAA, the PBM binding z-score is -0.287.

The test system of a further assay is LXRb homodimer (NR concentration 270 nM). The assay is described as above. The gist of the method:
as §1
For the sequence CCCACTGGGGCATAAGGTTACCATAAGCCAGCCC, the PBM binding z-score is -1.1.

GCTTACGGGTCAAACGTTATAGCATGAATAGAAT: the PBM binding z-score amounted to 0.282.

The sequence TCTCGGATGACACGAAGGTCAGAGCTTTCCAGAG registered a PBM binding z-score of -0.796.

ATCTCTAGGTAAAATTTCAGTGAATCCCGAGGAT had a PBM binding z-score of 1.26.

Sequence CATACAGGGTCAGCTAGGCGAGAGTAGGGACGGC had a PBM binding z-score of 0.134.

The sequence GAAACGAGGGCAAGTTGATAGCAGAGTTTGATGG displayed a PBM binding z-score of -0.895.

The sequence GCATATAGGTAATACAAGGTGAAAATCCGATTGT registered a PBM binding z-score of -0.207.

Take CCTAGTTGGTCAGGAGGTCAGACACCGGATATGA: the PBM binding z-score worked out at 0.128.

As to CCTTACGGCTCACGAGGTTATAGCACGACGAGCG, the PBM binding z-score is -0.33.

CCTCGGAGGAGAACAGGAGGTCAGAGCTGCCAGA came in with a PBM binding z-score of -0.244.

On to TAGCCTTGGTCATGCGGGCCAGTATAGTGTCGGC, for which the PBM binding z-score is -0.961.

In turn, AGAATGAGTTTACCAAAGATCAGGGAAACGCTTG showed a PBM binding z-score of -0.632.

In turn, ACTCGGAGGACAAAGGTCTGAGCTACGCCAGTGA came in with a PBM binding z-score of -0.665.

As for TTACCAAGGGGAAAGGTCGTTGATGCACGCCTTG, the PBM binding z-score was -0.739.

Sequence CCTACTGGGCCACGAATGGTCATTGATTCAGTGA gave a PBM binding z-score of -1.07.

In turn, CGTCAAAGTTCAACTAAGGAAACGTAAAGCACGC registered a PBM binding z-score of 2.11.

The sequence TCTTGTAGATCAAGGAGGTTAAGAAAGCCTGAGT registered a PBM binding z-score of -0.443.

In turn, AATACAGGGTCACTAGGACAGAGTAGGTACGAAT registered a PBM binding z-score of 1.27.

As to GTTCGGAGGACAAGGTCAGAGCTTTGTCCGTAGA, the PBM binding z-score is -0.834.

In turn, TGAATGAGGTTAAAGATCAGGTAACGTGGCGTCG yielded a PBM binding z-score of 0.134.

On to AATACAGGGTCACTAGGCCAGATTAGGTACGAAT, for which the PBM binding z-score worked out at 1.11.

Sequence GCAGACAGGTGTAACGCAGGTAACTCAGGGTGGC registered a PBM binding z-score of -1.61.

The sequence CTACCAAGGTGAACAAGGTCGCTGATTACTATTC displayed a PBM binding z-score of -0.68.

CTTAGCAGGCCAGGGTCACTCAAGCATTTCGCTT displayed a PBM binding z-score of -0.331.

Consider CCTACTGAGCCATTCAGAGGTCATTGATCATATG, for which the PBM binding z-score stood at 1.24.

As to GGAAAGAGGGCAAGTTGATAGCAGAGTTTGATGG, the PBM binding z-score is 0.718.

ATCTCTAGGTAACAAGTTCAGTGGAAGAGAGGAC came in with a PBM binding z-score of 0.823.

Sequence TCTCGGCGGACACGAAAGGTCAGAGCTCGACATC registered a PBM binding z-score of -0.427.

CCTTACTGGTCACTGACAGGTTATAGCATTTGGA gave a PBM binding z-score of 0.49.

For the sequence CGACCAAGGTCAGCAGGTCAGTGAAAGCGACGTG, the PBM binding z-score is -0.923.

For the sequence TCTTGTAGATCAACAGAGGTTAAGAAAGTGCGCT, the PBM binding z-score was -0.36.

Regarding CCTAGTTGGTCAAGGTCACACTCGCTATAGGTAC, the PBM binding z-score is 0.997.

CAAACTAGGTCAAGAGATCAAAGTCCGCTTCCCG returned a PBM binding z-score of 0.064.

For CTACTAAGGTGAACAAGGTCGTTGATTACTATTC, the PBM binding z-score is -0.227.

For the sequence CGTCCAAGGTCAAGGCCAGTGAAAGAGACTCGAA, the PBM binding z-score was 0.00439.

ATCTCTGGGTAAGACTCAGTTCAGTGAAGAACGC displayed a PBM binding z-score of 0.684.

Sequence GCTAGTTGGTCAGTAAAAGGACACACACCGGTCG returned a PBM binding z-score of -0.0401.

Sequence CCGACTGGGCCAAAAAGGTCATTGATGCCGATAA gave a PBM binding z-score of -0.421.

TAGCCTAGGTCATTCAGGGGCCAGGATAGAAAGC yielded a PBM binding z-score of 0.864.

Take GCGACTGGGGCAGCAGCAGGTTACCATAACTTAA: the PBM binding z-score was -1.12.
